From PubChem BioAssay (Tox21)
Inconclusive results are not listed. Active and inactive are the calls of the source. Unless noted, calls follow the shape of the dose curve; as a rule, active = well fitted curve in the direction sought with a large enough effect in the repeat runs; inconclusive = weak or mixed curves; inactive = no such curve, though single readings can be large; an effect the other way counts as inactive or inconclusive.

Tests used:
[1] = qHTS assay to identify small molecule agonists of the RXR signaling pathway - cell viability counter screen (AID 1159529); also: nearly all actives have a fitted effect of over 50% in size; also: potency is read from the fitted curve at half-maximal effect
In short: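 Luminescence from CellTiter-Glo (30 min, RT) measured viability in the same wells as the beta-lactamase reporter readout. Cells: GeneBLAzer RXR-alpha HEK 293T, 2% charcoal-stripped FBS. Compound exposure 16 hr, 37 C.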

[2] = qHTS assay to identify small molecule antagonists of the retinoid acid receptor (RAR) signaling pathway - cell viability counter screen (AID 1159551); also: nearly all actives have a fitted effect of over 35% in size
In short: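 Cytotoxicity counter screen in C3RL4 cells: 6 h compound exposure with 1 uM retinol (final), viability from cellular ATP by luminescence.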

[3] = qHTS assay to identify small molecule antagonists of the retinoic acid receptor (RAR) signaling pathway (AID 1159552; also: nearly all actives have a fitted effect of over 50% in size; also: potency is read from the fitted curve at half-maximal effect)
In short: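 Luminescence from a RARE luciferase reporter in C3RL4 cells served as read-out. Cells received compounds together with 1 uM final retinol and incubated 6 hr at 37 C before detection reagent was added for 30 min at room temperature.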

[4] = qHTS assay to identify small molecule antagonists of the estrogen related receptor (ERR) signaling pathway from Tox21 library - cell viability counter screen (AID 1224834); also: nearly all actives have a fitted effect of over 30% in size; also: potency is read from the fitted curve at half-maximal effect
In short: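 Cytotoxicity of test substances is gauged in the same ERR cells used for the antagonist screen, after 17.5 h of compound treatment at 37 C, by CellTiter-Fluor fluorescence measured after 30 min.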

[5] = target: Luciferin 4-monooxygenase (Photinus pyralis) (UniProt P08659); assay: qHTS assay to identify small molecule inhibitors of firefly luciferase (AID 1224835); also: nearly all actives have a fitted effect of over 25% in size; also: potency is read from the fitted curve at half-maximal effect
In short: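 Inhibition of purified Photinus luciferase is measured by luminescence. Substrate levels (D-luciferin, ATP) sit at their KM values. Each compound is tested in a concentration series.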

[6] = qHTS assay to identify small molecule agonists of the constitutive androstane receptor (CAR) signaling pathway - cell viability counter screen (AID 1224836); also: series mostly up to about 92 µM; nearly all actives have a fitted effect of over 45% in size
In short: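 Viability read-out: CellTiter-Fluor fluorescence after 23 h compound exposure at 37 C/5% CO2 in double-stable HepG2-CYP2B6-hCAR cells, with PK11195 present at 0.75 uM final; compounds tested in 15-point titration.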

[7] = target: Nuclear receptor subfamily 1 group I member 3 (Homo sapiens) (UniProt Q14994); assay: qHTS assay to identify small molecule antagonists of the constitutive androstane receptor (CAR) signaling pathway (AID 1224838); also: nearly all actives have a fitted effect of over 40% in size; also: potency is read from the fitted curve at half-maximal effect
In short: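 Compounds were titrated across 15 concentrations onto HepG2 cells double-stably expressing hCAR and a CYP2B6-2.2kb reporter, together with 50 nM CITCO (final). After 24 h at 37 C, luciferase activity was measured by luminescence.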

[8] = target: Nuclear receptor subfamily 1 group I member 3 (Homo sapiens) (UniProt Q14994); assay: qHTS assay to identify small molecule agonists of the constitutive androstane receptor (CAR) signaling pathway (AID 1224839); also: nearly all actives have a fitted effect of over 15% in size; also: potency is read from the fitted curve at half-maximal effect
In short: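 Luminescence read-out (ONE-Glo, 30 min, room temperature) from double-stable HepG2-CYP2B6-hCAR cells exposed 24 h to 15-point compound series in presence of 0.75 uM PK11195 final.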

[9] = qHTS assay to identify small molecule antagonists of the estrogen related receptor signaling pathway with the pleiotropic PPARgamma coactivator (PGC) from Tox21 10K library - cell viability counter screen (AID 1224840; active = well fitted cell-killing curve with a large enough effect in the repeat runs, not every such curve was filed as active; also: nearly all actives have a fitted effect of over 40% in size)
In short: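 Step one, plate 2,000 PGC/ERR cells per well; step two, incubate 6 h at 37 C/5% CO2; step three, pin-transfer compounds; step four, incubate 17.5 h; step five, add CellTiter-Fluor and read fluorescence after 30 min.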

[10] = qHTS assay to identify small molecule agonists of the retinoic acid receptor (RAR) signaling pathway (AID 1159553); also: potency is read from the fitted curve at half-maximal effect
In short: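 Agonist activity was scored in C3RL4 cells bearing a retinoic acid response element luciferase construct. Cells were treated with compounds for 6 hr at 37 C, and luciferase signal was measured as luminescence.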

[11] = qHTS assay to identify small molecule antagonists of the constitutive androstane receptor (CAR) signaling pathway - cell viability counter screen (AID 1224837); also: series mostly up to about 92 µM; nearly all actives have a fitted effect of over 45% in size
In short: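 Multiplexed cytotoxicity read-out for the CAR antagonist screen: double-stable HepG2-CYP2B6-hCAR cells co-treated with 50 nM CITCO (final) and compound over 15 concentrations, incubated 23 hr, then assessed by CellTiter-Fluor fluorescence.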

[12] = qHTS assay to identify small molecule antagonists of the estrogen related receptor signaling pathway with the pleiotropic PPARgamma coactivator (PGC) from Tox21 10K library (AID 1224841; call rule not given here; also: actives are mostly falling curves and most rising ones were filed inactive; nearly all actives have a fitted effect of over 50% in size; also: potency is read from the fitted curve at half-maximal effect)
In short: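 Antagonism in this quantitative HTS is taken from loss of luciferase signal in PGC/ERR cells. Cells (2,000/well) are treated with compounds in DMSO after a 6 h settling period and read by One-Glo luminescence after 18 h.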

[13] = qHTS assay to identify small molecule agonists of the estrogen related receptor signaling pathway with the pleiotropic PPARgamma coactivator (PGC) from Tox21 10K library (AID 1224842); also: nearly all actives have a fitted effect of over 15% in size; also: potency is read from the fitted curve at half-maximal effect
In short: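 Luminescence from One-Glo (30 min, room temperature) measured after PGC/ERR cells had 18 h at 37 C with pinned compound (23 nL in DMSO). Cells had been seeded at 2,000 per well and pre-incubated 6 h.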

[14] = qHTS assay to identify small molecule antagonists of the estrogen related receptor (ERR) signaling pathway - cell viability counter screen (AID 1224818);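 also: series mostly up to about 46 µM; viability measured after 17.5 h of compound exposure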
In short: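 Cells carrying the ERR pathway reporter were seeded and incubated for 6 hours before compound addition. After a 17.5-hour exposure at 37 C, live-cell protease activity was measured by CellTiter-Fluor fluorescence following 30 minutes of incubation.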

[15] = qHTS assay to identify small molecule antagonists of the estrogen related receptor signaling pathway with the pleiotropic PPARgamma coactivator (PGC) cell viability counter screen (AID 1224822;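 also: series mostly up to about 46 µM; viability read after 17.5 h compound exposure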)
In short: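 Seed PGC/ERR cells (2,000/well); incubate 6 h at 37 C/5% CO2; pin-transfer compounds in DMSO; incubate 17.5 h at 37 C; add CellTiter-Fluor; after 30 min read fluorescence.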

[16] = qHTS assay to identify small molecule antagonists of the estrogen related receptor (ERR) signaling pathway (AID 1224819; also: nearly all actives have a fitted effect of over 50% in size; also: potency is read from the fitted curve at half-maximal effect)
In short: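 Compounds dissolved in DMSO were pin-transferred onto ERR cells that had been plated 6 h earlier, and cells were then incubated 18 h at 37 C; signal was luciferase luminescence via One-Glo.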

[17] = qHTS assay to identify small molecule agonists of the estrogen related receptor (ERR) signaling pathway (AID 1224820)
In short: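 Cells: ERR line from NTP, 2,000/well. Pre-incubation 6 h, 37 C/5% CO2. Compound (DMSO) pin transfer, 18 h 37 C. One-Glo, 30 min RT, luminescence.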

[18] = test system: estrogen-related receptor alpha (ERRalpha) with PGC-1alpha coactivator, human; assay: qHTS assay to identify small molecule antagonists of the estrogen related receptor signaling pathway with the pleiotropic PPARgamma coactivator (PGC) (AID 1224821; calls by dose curve; also: nearly all actives have a fitted effect of over 50% in size; also: potency is read from the fitted curve at half-maximal effect)
In short: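 Luminescent read-out (One-Glo, 30 min at room temperature) following 18 h treatment of PGC/ERR cells at 37 C with compounds delivered in DMSO. Cells had settled 6 h at 37 C/5% CO2 before dosing.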

[19] = qHTS assay to identify small molecule agonists of the estrogen related receptor signaling pathway with the pleiotropic PPARgamma coactivator (PGC) (AID 1224823)
In short: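 Steps: plate PGC/ERR cells at 2,000 cells/well; incubate 6 h, 37 C/5% CO2; pin-transfer compounds (DMSO); incubate 18 h, 37 C; add One-Glo; 30 min RT; read luminescence.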

Measured: Potency

Nuclear receptor subfamily 1 group I member 3 (Homo sapiens), sequence (Q14994 whole entry, looked up): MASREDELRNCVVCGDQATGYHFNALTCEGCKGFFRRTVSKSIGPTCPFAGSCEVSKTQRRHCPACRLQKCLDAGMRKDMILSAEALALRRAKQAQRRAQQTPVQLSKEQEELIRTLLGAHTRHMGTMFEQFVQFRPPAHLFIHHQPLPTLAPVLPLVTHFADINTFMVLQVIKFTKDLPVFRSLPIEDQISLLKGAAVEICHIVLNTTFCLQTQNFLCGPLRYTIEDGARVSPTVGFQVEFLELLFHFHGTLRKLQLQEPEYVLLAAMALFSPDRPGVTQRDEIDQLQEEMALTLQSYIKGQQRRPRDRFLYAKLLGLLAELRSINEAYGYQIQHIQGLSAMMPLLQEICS
Luciferin 4-monooxygenase (Photinus pyralis), sequence (P08659 whole entry, looked up): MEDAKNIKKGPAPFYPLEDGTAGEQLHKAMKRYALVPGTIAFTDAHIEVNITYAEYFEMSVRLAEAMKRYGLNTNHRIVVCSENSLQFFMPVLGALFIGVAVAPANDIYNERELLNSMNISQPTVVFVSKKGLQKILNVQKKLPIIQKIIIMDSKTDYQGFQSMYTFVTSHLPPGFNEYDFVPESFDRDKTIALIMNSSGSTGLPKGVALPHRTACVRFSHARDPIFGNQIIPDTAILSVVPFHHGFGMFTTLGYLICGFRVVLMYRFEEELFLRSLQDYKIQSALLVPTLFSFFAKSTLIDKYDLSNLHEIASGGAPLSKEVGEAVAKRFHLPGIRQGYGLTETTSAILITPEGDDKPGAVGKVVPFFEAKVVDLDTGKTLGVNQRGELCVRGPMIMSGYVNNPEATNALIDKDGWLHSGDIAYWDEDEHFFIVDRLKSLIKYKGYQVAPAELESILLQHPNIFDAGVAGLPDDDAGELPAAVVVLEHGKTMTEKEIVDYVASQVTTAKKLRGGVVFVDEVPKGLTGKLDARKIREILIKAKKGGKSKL

C=C(C)c1ccccc1
inactive: [1] | [2] | [3] | [4] | [5] | [6] | [7] | [8] | [9]

CCC1CCC(CCC(=O)O)C1 (configuration not stated)
inactive: [1] | [2] | [3] | [10] | [4] | [6] | [11] | [7] | [8] | [9] | [12] | [13]

O=C(O)/C=C/c1ccc(O)c(O)c1
inactive: [1] | [2] | [3] | [10] | [14] | [15] | [4] | [5] | [6] | [11] | [8] | [9]

O=C1NC(=O)c2cccc3cccc1c23
inactive: [1] | [2] | [3] | [4] | [5] | [6] | [7] | [8] | [9]

O=C(O)c1cccc(Oc2ccccc2)c1
inactive: [1] | [2] | [3] | [10] | [4] | [5] | [6] | [11] | [8] | [9] | [12] | [13]

CCN(CC)CCOc1ccccc1C(=O)CCc1ccccc1
inactive: [2] | [3] | [10] | [5] | [6] | [7] | [9] | [12] | [13]
active: [1] 9.52 µM | [8] 26.6 µM

COc1ccc(/C=C/C(=O)c2ccc(OC)cc2OC)cc1
active: [10] 29.8 µM | [5] 17.4 µM | [8] 21.1 µM
inactive: [2] | [3] | [4] | [6] | [11] | [7] | [9] | [12] | [13]

c1ccc(CCCc2ccncc2)cc1
inactive: [1] | [2] | [3] | [4] | [6] | [9]

COc1ccc(-c2cc(C(F)F)nn2-c2ccc(S(N)(=O)=O)cc2)cc1F
inactive: [1] | [10] | [4] | [5] | [6] | [11] | [8] | [9] | [12] | [13]

COC(=O)Nc1nc2ccc(C(=O)C3CC3)cc2[nH]1
active: [5] 19.5 µM
inactive: [1] | [2] | [3] | [6] | [11] | [9]

C=CC(=O)NC(C)C
inactive: [1] | [2] | [4] | [5] | [6] | [11] | [9] | [12] | [13]

CCN(CC)CCNC(=O)c1cc(Cl)c(N)cc1OC
inactive: [1] | [2] | [14] | [15] | [4] | [5] | [6] | [11] | [7] | [8] | [9]

O=NN(CCCl)C(=O)NCCCl
inactive: [1] | [2] | [14] | [16] | [17] | [18] | [15] | [19] | [4] | [5] | [6] | [11] | [7] | [9] | [12] | [13]

COC(=O)C1=C(C)NC(C)=C(C(=O)OC(C)(C)CN(C)CCC(c2ccccc2)c2ccccc2)C1c1cccc([N+](=O)[O-])c1 (configuration not stated)
active: [16] 19.6 µM | [18] 13.9 µM | [4] 23.7 µM | [12] 16.8 µM
inactive: [1] | [2] | [17] | [19] | [5] | [7] | [8] | [13]

CC(C)(C)CCCCCCOC(=O)c1ccccc1C(=O)OCCCCCCC(C)(C)C
inactive: [1] | [2] | [10] | [4] | [5] | [6] | [11] | [7] | [8] | [9] | [13]

O[C@@H](CNC[C@H](O)[C@H]1CCc2cc(F)ccc2O1)[C@@H]1CCc2cc(F)ccc2O1
active: [1] 19 µM | [3] 29.8 µM | [4] 29.8 µM | [12] 33.5 µM
inactive: [5] | [8] | [13]

O=C(Oc1ccccc1)c1ccc2ccccc2c1O
inactive: [2] | [3] | [4] | [6] | [11] | [7] | [9] | [12]
active: [10] 0.864 µM | [5] 2.52 µM | [8] 54.5 µM | [13] 9.69 µM

COc1cc(OC)c2ccc(=O)oc2c1
inactive: [1] | [2] | [4] | [5] | [6] | [11] | [7] | [9]

COc1cc(NCc2ccc3nc(N)nc(N)c3c2C)cc(OC)c1OC
inactive: [2] | [5] | [6] | [8] | [9] | [13]
active: [7] 0.0266 µM | [12] 0.075 µM

CCCCCCCC/C=C\CCCCCCCC(=O)OCCO
inactive: [2] | [10] | [4] | [6] | [11] | [9]

CN(C)CC/C=C1\c2ccccc2Sc2ccc(Cl)cc21
inactive: [5] | [8] | [12]
active: [3] 29.8 µM

CNS(=O)(=O)c1cc(C(=O)N2CCC(CCN3C4CCC3CC(n3c(C)nc5ccccc53)C4)(c3cccc(F)c3)CC2)c(Cl)cc1F (configuration not stated)
active: [1] 6.16 µM | [4] 13.7 µM
inactive: [2] | [5] | [11]

O=[N+]([O-])c1ccc2ncccc2c1
inactive: [1] | [2] | [10] | [4] | [6] | [8] | [9] | [13]
